# Screens deposited in PubChem by The Scripps Research Institute Molecular Screening Center.
# A selection: hits, their analogues and other compounds. The true share with any hit is near 3.5%.
# FBW7 act – activators of human E3 ligase FBW7 | normalized activity (activation), % at 26.1 µM | Q969H0 | hit rate 0.13% among 650,000 | AlphaScreen FBW7–phospho-cyclin E peptide binding, activator screen; in the data active means normalized activity above about 1.9%;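 further: purified mutant Fbw7 with reduced substrate affinity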
# Target sequence (Q969H0 whole entry, looked up): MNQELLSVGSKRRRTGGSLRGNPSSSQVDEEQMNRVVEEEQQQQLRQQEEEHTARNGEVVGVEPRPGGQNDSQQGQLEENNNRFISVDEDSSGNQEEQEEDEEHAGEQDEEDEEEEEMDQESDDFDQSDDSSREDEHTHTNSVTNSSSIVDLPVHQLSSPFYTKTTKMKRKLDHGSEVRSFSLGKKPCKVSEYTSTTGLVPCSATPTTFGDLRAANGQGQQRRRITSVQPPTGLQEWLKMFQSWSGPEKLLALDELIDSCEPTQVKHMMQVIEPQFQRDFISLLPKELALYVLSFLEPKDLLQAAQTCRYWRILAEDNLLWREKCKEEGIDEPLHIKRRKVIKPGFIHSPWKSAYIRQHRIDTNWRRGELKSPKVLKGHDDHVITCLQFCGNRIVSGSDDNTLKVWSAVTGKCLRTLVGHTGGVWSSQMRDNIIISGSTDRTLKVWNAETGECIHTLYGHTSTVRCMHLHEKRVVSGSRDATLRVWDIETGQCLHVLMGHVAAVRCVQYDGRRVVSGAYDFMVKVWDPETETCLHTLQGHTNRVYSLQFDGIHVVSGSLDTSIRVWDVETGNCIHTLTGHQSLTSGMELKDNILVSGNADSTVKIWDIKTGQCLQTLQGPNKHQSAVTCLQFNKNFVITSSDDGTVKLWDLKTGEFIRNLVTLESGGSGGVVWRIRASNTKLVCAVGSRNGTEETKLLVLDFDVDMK
# MITF inh – blocks human microphthalmia-associated transcription factor. AlphaScreen MITF homodimerization, bead proximity signal. AID 1259374. hit rate 0.91% among 650,000. inhibition, % at 2.6 µM; in the data active means inhibition above about 50%
# GPR151 ag – activates the human receptor GPR151 | activation, % at 11.2 µM | PathHunter beta-arrestin GPR151 cells, luminescence | hit rate 1% among 650,000 | Q8TDV0; in the data active means activation above about 4.9%
# TEAD-YAP inh – TEAD-YAP interaction inhibition; inhibition, % at 9.12 µM; AID 1259422; hit rate 1.4% among 640,000; HEK-TIYL cells, TEAD-Gal4/YAP UAS-luciferase luminescence; in the data active means inhibition above about 32%
# GPR151 confirm – confirmation of human GPR151 activators; shares compounds with GPR151 ag; GPR151 PathHunter beta-arrestin cells, luminescence, 90 min; % of EA-reagent control over plate median; activation, % at 11.2 µM; 6,700 tested, under 10 active;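 active means mean percent activation across replicates above the confirmation screen cutoff of 4.91%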
# GPR119 ag – GPR119 activation, counter-screen for GPR151 activators; activation, % at 11.2 µM; AID 1508611; shares compounds with GPR151 ag; GPR119 PathHunter beta-arrestin cells, luminescence, 90 min; 0 = compound-well median, 100 = enzyme-acceptor control; hit rate 0.3% among 6,700;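 active means mean percent activation in the counterscreen above 29.09%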;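 further: counterscreen on off-target GPR119 to flag nonselective hits from the GPR151 activator screen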
# Numbers stand for hits; n = inactive; x = no result given; ! = not confirmed by another sample.
SMILES,FBW7 act,MITF inh,GPR151 ag,TEAD-YAP inh,GPR151 confirm,GPR119 ag
COc1ccc(CN(C)C(=O)CC2(c3ccccc3F)CC(=O)N(C)C2=O)c2cccnc12 (stereo not drawn),n,n,n,n,x,x
CCNc1nc(NCC)n2c(SCC(=O)Nc3ccccc3C)nnc2n1,n,n,6.8,n,n,n
Cc1nnc(NC(=O)C(C)N2CCCC2)s1 (stereo not drawn),n,n,14,n,n,n
Cc1ccc(NC(=O)COc2ccc(N3CC(C(N)=O)CC3=O)cc2)cc1 (stereo not drawn),n,n,6.4,n,n,n
COC(=O)C(C)N1C(=O)S/C(=C/c2cccn2C)C1=O (stereo not drawn),n,n,5.5,n,n,n
O=C(c1ccc(F)cc1)N(Cc1cccnc1)Cc1cc2ccccc2[nH]c1=O,n,n,7.0,n,n,n
CC1(Cc2ccccc2F)C(=O)Nc2ccccc21 (stereo not drawn),n,n,n,n,x,x
OC(COc1ccccc1)CN1CCN(Cc2ccc3c(c2)OCO3)CC1 (stereo not drawn),n,n,8.4,n,n,n
O=C(NCCCO)c1ccc(OC2CCN(CCc3ccccc3)CC2)cc1,n,n,n,n,x,x
COc1ccc2c(c1)CC(C(=O)Nc1ccc(-c3ccnc(N)n3)cc1)CO2 (stereo not drawn),14,n,5.2,n,n,n
CCc1cc2c(SCC(=O)Nc3ccc(Br)cc3)ncnc2s1,n,n,n,n,x,x
Cn1c(C(=O)N2CCN(c3ccc(F)cc3)CC2)cc2c(=O)n3ccccc3nc21,n,n,5.6,n,n,n
COc1cccc(NC(=O)CSc2nc3ccccc3c(=O)n2CCc2ccc(OC)c(OC)c2)c1,n,n,5.0,n,n,n
COc1ccnc(Cn2nc(C)c3cccn3c2=O)c1OC,n,n,6.1,n,n,n
Cc1ccccc1OCC(=O)NNC(=O)C(F)(F)F,n,n,5.1,n,n,n
O=C1NC(=S)S/C1=C\c1cc([N+](=O)[O-])ccc1O,n,n,n,n,x,x
COc1ccc(-c2nc(C(=O)N3CCN(C)CC3)sc2-c2ccc(OC)cc2)cc1,n,n,6.7!,x,n,n
O=C(N/N=C/c1cccc(Br)c1)C1CC(=O)N(c2ccccc2)C1 (stereo not drawn),2.8,n,5.3,n,n,n
Nc1cc(-c2ccccc2)nn1Cc1cccc(Cl)c1,n,n,n,n,x,x
CC1CCCN(Cc2nc3c(c(=O)n(C)c(=O)n3C)n2Cc2ccc(Cl)cc2)C1 (stereo not drawn),n,n,n,n,x,x
CCN(CC)c1nc(Nc2ccc(N3CCOCC3)cc2)nc(Nc2cc(OC)c(OC)c(OC)c2)n1,n,n,9.3!,n,n,n
COc1ccc(-c2noc(CCC(=O)Nc3ccc(C)c(C)c3)n2)cc1,n,n,5.2,n,n,n
COc1cc(-c2cn[nH]c2)cc2c(=O)[nH]c(Cc3cccc(NC(=O)C(C)C)c3)nc12,n,n,n,n,x,x
CCCCC[C@H](O)/C=C/C1=C(C/C=C\CCCC(=O)O)C(=O)CC1,x,n,9.3,x,n,n
Cn1ccc2cc(-c3cc(C(=O)NC4CC4)ccn3)ccc21,n,n,22.0,n,n,n
SMILES,FBW7 act,MITF inh,GPR151 ag,TEAD-YAP inh,GPR151 confirm,GPR119 ag
CC1=C(C(=O)OCCc2ccccc2)C(c2ccc([N+](=O)[O-])cc2)C2=C(CC(c3ccccc3)CC2=O)N1 (stereo not drawn),n,n,n,n,x,x
CCN(CC)CCN1CCN(c2ncc(-c3cccnc3)n3ccnc23)CC1,n,n,n,n,x,x
Cc1cccc(OCC(=O)N/N=C/c2cc([N+](=O)[O-])cc([N+](=O)[O-])c2O)c1,n,n,n,n,x,x
COC(=O)c1ccccc1NC(=O)Cn1c(CCC(=O)O)ccc1-c1ccc(OC)cc1,n,n,n,n,x,x
COc1ccc2c(c1)c(CC(=O)Nc1ccc(NC(C)=O)cc1)c(C)n2C(=O)c1ccc(Cl)cc1,x,n,6.2,x,n,n
COc1ccc(-c2nc3n(n2)C(c2ccc(OC)cc2OC)C(C(N)=O)=C(C)N3)cc1 (stereo not drawn),n,n,7.4,n,n,n
O=C(Nc1ccccc1)NC1(C(F)(F)F)Oc2ccc(Cl)cc2O1 (stereo not drawn),n,n,5.2,n,n,n
O=C(Nc1ccc(S(=O)(=O)Nc2nccs2)cc1)C(c1ccccc1)c1ccccc1,n,n,5.5,n,n,n
O=C(CSCC(=O)Nc1cccc(C(F)(F)F)c1)Nc1cccc(C(F)(F)F)c1,n,n,n,n,x,x
FC(F)(F)c1cccc(Cn2cc(-c3ccncc3)cn2)c1,n,n,n,n,x,x
O=C1N[C@@H](Cc2ccc(Cl)cc2)C(=O)N2CCN(C(=O)c3ccc(OC(F)(F)F)cc3)C[C@H]12,n,n,n,n,x,x
Cc1ccc(NC(=O)NC(=O)c2cccc(Cn3cc(C(F)(F)F)ccc3=O)c2)nc1,n,n,n,n,x,x
CC(C)(C)n1ncc2c(=O)n(Cc3ccccc3)cnc21,n,n,n,n,x,x
CC1CCCCN1S(=O)(=O)c1ccc(NC(=O)CSc2nc3ccccc3o2)cc1 (stereo not drawn),n,n,n,n,x,x
CCOc1ccccc1CN1CCN(S(=O)(=O)c2ccccc2[N+](=O)[O-])CC1,n,n,5.7,n,n,n
COc1cccc(-c2noc(CCC(=O)NC(C)C)n2)c1,n,n,5.6,n,n,n
CCOc1cc(/C=N/NC(=O)Cn2nnc(-c3ccccc3)n2)ccc1O,n,n,n,n,x,x
COC(=O)C1=C(C)N(Cc2cccnc2)C(=O)/C1=C\c1ccccc1OCc1ccccc1,n,n,n,n,x,x
N/C(CC(=O)Nc1ccc(Cl)cc1)=N\O,n,n,n,n,x,x
CCN(CC)c1nc(NCCCN2CCCC2=O)nc(NCc2nc3ccccc3[nH]2)n1,n,n,6.9,n,n,n
CCc1cc(NCc2cccs2)n2nc3nc(C)cc(C)c3c2n1,n,n,n,n,x,x
CCOC(=O)CCN1N=C2CC(C)(C)OCC2C1c1ccc(OC)cc1 (stereo not drawn),n,n,n,n,x,x
COc1ccc(Cl)cc1C(=O)Nc1ccc(N2CCCCS2(=O)=O)cc1,n,n,9.0,n,n,n
CCOc1cc(/C=C2/N=C(c3cccs3)OC2=O)ccc1OS(C)(=O)=O,n,n,n,n,x,x
CCCCC[C@H](O)/C=C/[C@H]1C=CC(=O)[C@H]1C/C=C\CCCC(=O)O,x,n,5.8,x,n,n
SMILES,FBW7 act,MITF inh,GPR151 ag,TEAD-YAP inh,GPR151 confirm,GPR119 ag
O=C1CCCN1CCn1cnc2c(NCCN3CCOCC3)nc(Nc3ccc(C(F)(F)F)cc3)nc21,n,n,n,n,x,x
O=C(Nc1cc([N+](=O)[O-])ccc1F)c1ccccc1,n,n,n,n,x,x
O=C(/C=C/c1ccc(-c2ccc(Br)cc2)o1)N1CCOCC1,n,n,5.4,n,n,n
Cc1ccc(N(CC(=O)Nc2cc(Cl)ccc2C)S(C)(=O)=O)c(C)c1,n,n,6.9,n,n,n
COC(=O)c1c(NC(=O)CSc2nnc3cc(C)c4ccccc4n23)sc2c1CCC(C)C2 (stereo not drawn),n,n,n,n,x,x
CC1CN(C(=O)c2ccccc2)C(C)CC1O (stereo not drawn),n,n,n,n,x,x
